HP1b binding inh: HTS for Inhibitors of HP1-beta Chromodomain Interactions with Methylated Histone Tails; actives 0.56% (n = 390,000); Potency, µM (series often up to 114 µM), actives largely listed as inhibitors; AlphaScreen HP1-beta / biotin-H3K9me3 peptide binding; Chromobox protein homolog 1 (Homo sapiens), P83916; also: nearly all actives have a fitted effect of over 70% in size
Target sequence (P83916 whole entry, looked up): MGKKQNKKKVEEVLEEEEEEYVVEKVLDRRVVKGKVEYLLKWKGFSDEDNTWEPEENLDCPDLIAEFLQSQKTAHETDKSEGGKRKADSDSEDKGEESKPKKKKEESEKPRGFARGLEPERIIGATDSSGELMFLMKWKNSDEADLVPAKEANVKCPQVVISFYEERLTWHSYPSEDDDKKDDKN
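AlphaScreen: HP1-beta (50 nM) preformed 30 min with biotin-H3(1-18)K9me3 peptide (50 nM) in PBS pH 7.4, 0.01% Tween-20. Compound added for 30 min at RT, then streptavidin donor/nickel chelate acceptor beads (10 ug/mL) for 30 min.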
JMJD2A Tudor: qHTS Assay for Inhibitors of JMJD2A-Tudor Domain. Lysine-specific demethylase 4A (Homo sapiens), O75164. Potency, µM (titrated, usually from 114 µM), most hits filed as inhibitors. AID 504339, 2011. actives 4.4% (n = 390,000). AlphaScreen JMJD2A-Tudor / H3K4me3 peptide binding; also: nearly all actives have a fitted effect of over 50% in size
G9a inh: qHTS Assay for Inhibitors of Histone Lysine Methyltransferase G9a; G9a H3K9 monomethylation, AlphaScreen, 2 h; Potency, µM (series often up to 102 µM), hits mostly inhibitors; actives 8.8% (n = 350,000); AID 504332, 2011; also: nearly all actives have a fitted effect of over 75% in size
Target sequence (Q96KQ7 913-1193 limits assumed): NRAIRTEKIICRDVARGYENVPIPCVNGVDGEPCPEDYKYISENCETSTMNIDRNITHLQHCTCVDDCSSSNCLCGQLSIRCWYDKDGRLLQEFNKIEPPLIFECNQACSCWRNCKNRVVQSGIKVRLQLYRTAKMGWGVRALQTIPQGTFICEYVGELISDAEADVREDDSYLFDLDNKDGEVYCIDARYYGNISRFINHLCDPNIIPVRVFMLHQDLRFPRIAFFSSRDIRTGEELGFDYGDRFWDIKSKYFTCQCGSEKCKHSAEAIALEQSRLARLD
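Enzyme 20 nM + cpd, 15 min RT; add b-H3K9 pep 500 nM / SAM 20 uM; 2 h RT; anti-H3K9me1 Ab 0.5 ug/mL + SA donor / anti-rabbit acceptor beads 20 ug/mL each, 10 min; AlphaScreen read.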
PLK1 PBD block: qHTS for Inhibitors of PLK1-PDB (polo-like kinase 1 - polo-box domain): Primary Screen; actives 2.8% (n = 360,000); AID 720504, 2013; Potency, µM, hits mostly inhibitors; Plk1 PBD binding of FITC phosphopeptide, fluorescence polarization; also: series mostly up to about 57 µM; nearly all actives have a fitted effect of over 65% in size
ALOX12 inh: Primary qHTS assay for inhibitors of human arachidonate 12S-lipoxygenase (ALOX12): Round 2. actives 1.1% (n = 580,000). purified 12hLO, xylenol orange hydroperoxide absorbance. AID 1671190, 2021. Potency, µM (series often up to 108 µM), most hits filed as inhibitors
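Purified human 12hLO at 150 nM in 25 mM Hepes, 0.01% Triton X-100, pH 7.0, preincubated 15 min at room temperature with compound. Reaction started with 40 uM arachidonic acid, 30 min at room temperature. Hydroperoxide measured by Fe-xylenol orange, 573/405 nm absorbance ratio.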
BAZ2B inh: qHTS Assay for Inhibitors of BAZ2B | AlphaScreen BAZ2B-H3K14Ac peptide displacement | actives 4.4% (n = 360,000) | Potency, µM (doses to about 114 µM), hits mostly inhibitors | Bromodomain adjacent to zinc finger domain protein 2B (Homo sapiens), Q9UIF8; also: nearly all actives have a fitted effect of over 60% in size
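AlphaScreen displacement: compounds (up to 110uM) incubated 30 min at room temperature with a preformed 50 nM BAZ2B/50 nM biotinylated H3K14Ac peptide complex in PBS pH 7.4 with Tween-20. Donor and acceptor beads at 10 ug/mL final added, 20 min light-protected before reading.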
Each line names hits and unclear results; the compound was inactive in the other large screens. Hits are enriched below; roughly 9% of the tested compounds scored in any of these assays. Calls follow the shape of the dose curve; as a rule, active = well fitted curve in the direction sought with a large enough effect; inconclusive = small, poorly fitted or top-dose-only effect, or another doubt; inactive = no such curve, though single readings can be large; an effect the other way counts as inactive or inconclusive.

COc1cccc(CN(C)C(=O)c2ccc(NS(=O)(=O)c3ccc4[nH]c(=O)[nH]c4c3)cc2)c1OC	none
CC(C)NC(=O)c1onc(CSc2nc3ccccc3[nH]2)c1C(=O)NC(C)C	G9a inh 50.1µM
NC(c1ccccc1)c1cccnc1 (centres undefined)	ALOX12 inh inconclusive, BAZ2B inh inconclusive
COC(=O)c1cc2sccc2n1Cc1ccc(C)cc1	none
COc1ccc(N=CC2=C(O)CC(c3ccccc3)CC2=O)c(OC)c1 (centres undefined)	PLK1 PBD block 21.2µM
CCOC(=O)C1=C(O)/C(=C/c2ccc(OCC(=O)O)c(OCC)c2)SC1=Nc1ccccc1	BAZ2B inh inconclusive
COc1ccc(Nc2ccc([N+](=O)[O-])cn2)cc1	ALOX12 inh 28µM
CCOC(=O)/C=C/C(=O)OCC(=O)Nc1ccc(C)cc1	PLK1 PBD block inconclusive
Cc1ccc(S(=O)(=O)c2nc(C)oc2N2CCOCC2)cc1	HP1b binding inh inconclusive, JMJD2A Tudor inconclusive, PLK1 PBD block 21.2µM (no result: G9a inh)
CCCOC(=O)c1c(NC(=O)C2CCCO2)sc(C(=O)OC)c1C (centres undefined)	HP1b binding inh inconclusive, JMJD2A Tudor inconclusive, G9a inh 3.55µM, PLK1 PBD block 9.47µM, ALOX12 inh inconclusive
COC/C=C/C1=CC2=CC(=O)C(C)(OC(=O)c3cnc4ccccc4n3)C(=O)C2=CN1CC(C)C (centres undefined)	JMJD2A Tudor inconclusive (no result: G9a inh, ALOX12 inh, BAZ2B inh)
CCNc1nc(-c2ccc(NC(C)=O)cc2)cs1	ALOX12 inh 28µM (no result: HP1b binding inh, JMJD2A Tudor, G9a inh, PLK1 PBD block, BAZ2B inh)
COc1ccc(CN(C)Cc2cc(=O)oc3cc(C)c(C(C)C)cc23)cc1OC	G9a inh 89µM, ALOX12 inh inconclusive
O=C1CN(C(=O)[C@H]2CN(Cc3ccccc3)C[C@H]2C(=O)O)CCN1	none (no result: HP1b binding inh, JMJD2A Tudor, G9a inh, PLK1 PBD block, BAZ2B inh)
COc1ccc(C(=O)NCC2(c3ccc4c(c3)OCCO4)CCCC2)cc1	none (no result: HP1b binding inh, JMJD2A Tudor, G9a inh, PLK1 PBD block, BAZ2B inh)
CCN1CCN(c2oc(-c3ccc(COc4ccccc4C)o3)nc2C#N)CC1	HP1b binding inh inconclusive, JMJD2A Tudor 50.1µM (no result: PLK1 PBD block)
NC(=O)CSCc1ccc(Br)cc1	none
CSc1ccccc1NC(=O)C(C)N(C)CC(=O)N1CCN(Cc2ccccc2)CC1 (centres undefined)	HP1b binding inh inconclusive, JMJD2A Tudor 10µM, ALOX12 inh inconclusive (no result: G9a inh, BAZ2B inh)
COc1ccc(N2CCN(C(=O)COC(=O)Cc3ccc(F)cc3)CC2)cc1	G9a inh 45µM
O=C(CC1S/C(=N/N=C2CCCCCC2)NC1=O)Nc1ccccc1C(F)(F)F (centres undefined)	none
O=C1N=c2ccccc2=C1c1[nH]c(=S)[nH]c1O	G9a inh inconclusive, BAZ2B inh inconclusive
CCN(Cc1ccc(OC)c(F)c1)C(=O)c1cc2ccccc2o1	ALOX12 inh inconclusive
COc1ccc(Cc2nc(=S)[nH][nH]2)cc1Br	HP1b binding inh inconclusive, PLK1 PBD block inconclusive, ALOX12 inh inconclusive, BAZ2B inh inconclusive
Cc1nnsc1C(=O)Oc1ccc(Cl)cc1	G9a inh 13µM (no result: PLK1 PBD block)
Cc1oc(-c2ccccc2)nc1C(=O)N(C)CC(=O)Nc1cccc(F)c1	none (no result: HP1b binding inh, JMJD2A Tudor, G9a inh, PLK1 PBD block, BAZ2B inh)
COc1ccccc1N=Nc1c(O)[nH]c2ccc(Br)cc12	JMJD2A Tudor 44.7µM, PLK1 PBD block inconclusive
O=C(NC(=S)Nc1nc(-c2ccc([N+](=O)[O-])cc2)cs1)c1ccco1	G9a inh 25µM, ALOX12 inh inconclusive
Cc1cc2oc(=O)cc(CN3CCCc4ccccc43)c2cc1C	G9a inh 8.9µM, ALOX12 inh inconclusive
Cc1ccc(C(=O)Cn2c(=N)n(CCN3CCOCC3)c3ccccc32)cc1	none
O=C(O)CCCN1C(=O)/C(=C/c2ccc(-c3nc4ccccc4s3)o2)SC1=S	HP1b binding inh 16µM, JMJD2A Tudor 10µM, G9a inh inconclusive, PLK1 PBD block inconclusive, ALOX12 inh inconclusive, BAZ2B inh 10µM

Screening results (PubChem BioAssay)
